Test results: PubChem BioAssay AID372 (MTDP, 2006)
In all, about 100,000 compounds went through this assay and about 770 (0.77%) were called active. The list comes from a sample in which actives are over-represented; it also holds similar structures and randomly drawn compounds. Unmarked numbers belong to inactive results. Rule as the data show it: active = inhibition above about 50%; inactive = the rest.

Each molecule was assayed against Gag-Pol polyprotein (Human immunodeficiency virus type 1 group M subtype B (isolate HXB2)) (UniProt P04585) (assay: RNase H inhibition, HIV 1 Gag Pol polyprotein, FRET biochemical assay, screening (AID 372)). Settings: HIV-1 RT RNase H, FRET RNA/DNA substrate fluorescence; at 10 µM; active compounds read high.
With `COc1ccccc1NC(=O)C(=O)NCc1ccccc1` the inhibition was 27%.
`Cc1cc(C)c(C#N)c(SCC(=O)Nc2ccc(Cl)cc2)n1` showed an inhibition of 1%.
With `COc1cc(/C=C2/SC(=S)NC2=O)cc(Cl)c1OCC(C)COc1ccccc1` (configuration not stated) the inhibition was 50% (active).
`Cc1cccc(OCCOC(=O)Nc2cccc(Cl)c2)c1` showed an inhibition of 44%.
For `COc1ccc(CNC(=O)N2CCOCC2)cc1`, the inhibition was 20%.
With `CCOc1ccc(C(=O)NC(=S)Nc2ccc3nn(-c4ccccc4)nc3c2)cc1[N+](=O)[O-]` the inhibition was 18%.
Molecule `CCOc1ccc(/C=C2\SC(=S)N(Cc3ccccc3)C2=O)c(OCC)c1` has an inhibition of 12%.
`Cc1c(Cl)cccc1-c1ccc(C(=O)Nc2cccc(-c3nc4ccccc4o3)c2)o1` gave an inhibition of 10%.
In the case of `O=C(Oc1ccc2oc(=O)sc2c1)c1ccccc1`, the inhibition is reported as 6%.
In the case of `O=C(Nc1ccc(-c2nc3ccccc3[nH]2)cc1)c1ccc(Cl)cc1`, the inhibition is reported as 14%.
For `O=C(CSc1nc2ccccc2s1)NNC(=S)NC1CCCCC1`, the inhibition was 56% (active).
Molecule `COc1ccc(/C=C2\C(=O)NC(=O)N(c3ccccc3)C2=O)cc1I` has an inhibition of 39%.
`O=[N+]([O-])c1ccc(Cl)cc1NC(c1ccccc1)c1ccccc1` gave an inhibition of 12%.
In the case of `CCc1ccc2oc(-c3ccc(NC(=S)NC(=O)c4ccc(OC)c([N+](=O)[O-])c4)cc3)nc2c1`, the inhibition is reported as 19%.
Work on `COc1ccc(/C(N)=N/OC(=O)/C=C/c2ccccc2)cc1` yielded an inhibition of 15%.
`CCOC(=O)C1=C(C)N=c2s/c(=C/c3ccc(-c4cccc(C(F)(F)F)c4)o3)c(=O)n2C1c1cccs1` (configuration not stated) showed an inhibition of 6%.
`O=C(O)c1ccc(-n2c(/C=C\c3ccccc3)nc3ccccc3c2=O)cc1` showed an inhibition of 7%.
In the case of `O=C(Nc1ccc2oc(-c3ccccc3)nc2c1)c1ccc2c(c1)OCCO2`, the inhibition is reported as 11%.
With `Cc1ccc(/C=C2\SC(=S)N(CCC(=O)Nc3cc([N+](=O)[O-])ccc3O)C2=O)cc1` the inhibition was 0%.
Work on `Cc1ccc(/C=C/C(=O)Nc2ncc(Cc3cc(Cl)ccc3Cl)s2)cc1` yielded an inhibition of 24%.
Work on `COc1cccc(/C=N/NC(=O)c2ccccc2O)c1` yielded an inhibition of 11%.
`Cc1sc(NC(=O)c2ccc(Br)o2)c(C#N)c1C` gave an inhibition of 4%.
`CCCCNCCOc1ccccc1OCC` was tested, and the inhibition was 12%.
In the case of `N#C/C(=C/c1ccccc1OS(=O)(=O)c1ccccc1)c1ccc([N+](=O)[O-])cc1`, the inhibition is reported as 16%.
With `O=C(N/N=C/c1cccc(O)c1O)c1ccccc1` the inhibition was 31%.
Work on `c1ccc(NC2=Nc3cccc4cccc2c34)cc1` yielded an inhibition of 12%.
`Cc1cccc(C)c1NC(=S)NC(=O)c1ccccc1` was tested, and the inhibition was 7%.
`Cc1nn(CC(=O)Nc2ccc(Cl)cc2Cl)c(C)c1[N+](=O)[O-]` showed an inhibition of 0%.
`O=C(O)CCC(=O)NNC(=O)c1ccncc1` gave an inhibition of 10%.
In the case of `O=C(/C=C/c1ccccc1)NC(=S)Nc1ccc(NC(=O)c2cccs2)cc1`, the inhibition is reported as 62% (active).
Work on `CC(=O)c1ccc(-n2c(C)ccc2C)cc1` yielded an inhibition of 0%.
Work on `O=C(N/N=C/c1ccc(O)cc1)c1ccc([N+](=O)[O-])cc1` yielded an inhibition of 0%.
`CCc1ccccc1NC(=O)C(=O)NCCCOC` showed an inhibition of 14%.
For `CCOc1cc(C=O)cc(Cl)c1OCc1ccc([N+](=O)[O-])cc1`, the inhibition was 54% (active).
`Cc1ccc(-c2nc(NC(=O)c3cccc(F)c3)sc2-c2ccccc2)cc1` was tested, and the inhibition was 16%.
`CCC(Oc1ccccc1)C(=O)Nc1cc(OC)c(Cl)cc1OC` (configuration not stated) showed an inhibition of 12%.
Molecule `O=C1NC(=S)N/C1=C\c1ccc(-c2cc([N+](=O)[O-])ccc2O)o1` has an inhibition of 29%.
`COc1ccccc1NC(=O)c1ccc(-c2ccc([N+](=O)[O-])cc2OC)o1` was tested, and the inhibition was 30%.
Work on `O=C(Nc1sc2c(c1C(=O)Nc1ccccc1)CCCCC2)c1ccc([N+](=O)[O-])cc1` yielded an inhibition of 27%.
`COc1cc(-c2nc3sc4c(c3c(=O)[nH]2)CCCC4)ccc1OCc1cccc(F)c1` was tested, and the inhibition was 56% (active).
`Cc1c(Cl)cccc1-c1ccc(C(=O)Nc2ccc(-c3nc4ccccc4o3)cc2)o1` was tested, and the inhibition was 54% (active).
Work on `Cc1ccc(/C=C2\SC(=S)N(CCc3ccccc3)C2=O)cc1` yielded an inhibition of 3%.
With `Cc1cc2c(c(=O)o1)C(c1cccs1)C(C#N)=C(N)O2` (configuration not stated) the inhibition was 4%.
`Cc1ccc2oc(-c3ccc(NC(=O)COc4ccc(Cl)cc4)cc3)nc2c1` gave an inhibition of 28%.
Molecule `CS(=O)(=O)N(Cc1ccc(C(=O)Nc2ccccc2C(=O)O)cc1)c1ccccc1` has an inhibition of 4%.
`CCC(=O)N(Cc1ccco1)C1CC(=O)N(c2ccccc2)C1=O` (configuration not stated) was tested, and the inhibition was 0%.
`COc1ccc(OCCOc2cccc(/C=C3\SC(=S)NC3=O)c2)cc1` gave an inhibition of 18%.
Work on `N#Cc1ccccc1COc1ccc(C=C2C(=O)NC(=S)NC2=O)cc1Br` yielded an inhibition of 46%.
Work on `COc1ccc(C2CC(=O)N(CCCN(C)C)C2)cc1` (configuration not stated) yielded an inhibition of 2%.
In the case of `Cc1ccc([N+](=O)[O-])cc1/C=C1/C=C(c2ccccc2)OC1=O`, the inhibition is reported as 57% (active).
`COc1ccc(C(=O)NC(=S)Nc2ccc3oc(-c4ccccc4Cl)nc3c2)cc1Cl` was tested, and the inhibition was 53% (active).
For `COc1ccc(C(=O)NC(=S)Nc2ccc(-c3nc4ccc(C)cc4o3)cc2)cc1[N+](=O)[O-]`, the inhibition was 54% (active).
With `CCN(CC)c1ccc(/C=C2\C(=O)N(c3nc(-c4ccc(Cl)cc4)cs3)N=C2c2ccccc2)cc1` the inhibition was 8%.
With `CC(C)c1ccc(/C=C2/C(=O)NN(c3ccccc3)C2=O)cc1` the inhibition was 4%.
Work on `Cc1ccccc1OCCNc1cc(N2CCOCC2)ccc1[N+](=O)[O-]` yielded an inhibition of 10%.
For `O=c1oc2cc(OCc3c(F)cccc3Cl)ccc2cc1-c1ccccn1`, the inhibition was 8%.
`CCOC(=O)c1ccc(N2C(=N)S/C(=C\c3ccc(N4CCOCC4)cc3)C2=O)cc1` was tested, and the inhibition was 15%.
`CC1=C(C(=O)OC2CCCCCC2)C(c2ccccc2)NC(=O)N1` (configuration not stated) gave an inhibition of 14%.
Molecule `CCOC(=O)C1=C(C)N=c2s/c(=C\c3ccc(-c4ccc(Cl)cc4Cl)o3)c(=O)n2C1c1ccc(OC)cc1` (configuration not stated) has an inhibition of 12%.
For `CC(=O)C(=Nc1ccc(C)cc1C)NNc1ccc(Cl)c(C(N)=O)c1`, the inhibition was 11%.
In the case of `COc1ccc(N2C(=O)/C(=C\c3cc(OC)ccc3O)SC2=S)cc1`, the inhibition is reported as 22%.
For `COc1ccc(OC)c(C=Nc2ccc(I)cc2)c1`, the inhibition was 9%.
`O=C(c1ccccc1)c1cccc(NC(=O)C2CCCCC2)c1` was tested, and the inhibition was 51% (active).
Molecule `CCOc1ccc(NC(=S)NC(=O)c2ccccc2)c([N+](=O)[O-])c1` has an inhibition of 11%.
With `COC(=N)/C(C#N)=C/c1c(O)n(-c2c(Cl)cccc2Cl)c2ccccc12` the inhibition was 1%.
`CCOC(=O)c1cnn2c1NC1=C(CCc3ccccc31)C2C(F)(F)F` (configuration not stated) was tested, and the inhibition was 58% (active).
In the case of `O=C(c1ccccc1)c1ccc(O)c(O)c1`, the inhibition is reported as 60% (active).
In the case of `CCOC(=O)c1cc(-c2ccccc2)sc1NC(=O)COc1ccccc1[N+](=O)[O-]`, the inhibition is reported as 57% (active).
`CC(=O)c1ccc(N2CCCCC2C)c(F)c1` (configuration not stated) gave an inhibition of 0%.
With `O=C(COc1ccc(Cl)cc1)Oc1ccc2c(c1)oc(=O)c1ccccc12` the inhibition was 54% (active).
In the case of `Cc1ccc2oc(-c3ccc(NC(=O)c4cccnc4)cc3O)nc2c1`, the inhibition is reported as 21%.
Molecule `O=C(Nc1ncc(Cc2cccc([N+](=O)[O-])c2)s1)c1cccc([N+](=O)[O-])c1` has an inhibition of 11%.
`CC1=NN(c2ccc(S(N)(=O)=O)cc2)C(=O)/C1=C\c1ccc(-c2ccc(Cl)cc2)o1` showed an inhibition of 43%.
Molecule `CC(C(=O)N1CCOCC1)N1C(=O)c2cccc3cccc(c23)C1=O` (configuration not stated) has an inhibition of 19%.
`O=C(Nc1ccc2oc(-c3ccccc3F)nc2c1)C(Cl)(Cl)Cl` showed an inhibition of 8%.
For `Cc1ccc(/C=C2\C(=O)NC(=S)N(c3ccc(Br)cc3C)C2=O)o1`, the inhibition was 24%.
Work on `O=C(CSc1nc2ccc(N3C(=O)c4ccccc4C3=O)cc2s1)c1ccccc1` yielded an inhibition of 8%.
Work on `Oc1c(C=Nc2ccccc2)sc2ccccc12` yielded an inhibition of 4%.
In the case of `CCOC(=O)c1c(NC(=O)c2cc(-c3ccccc3)nc3ccccc23)sc(C(N)=O)c1C`, the inhibition is reported as 24%.
In the case of `COc1ccc(C(=O)/C=C/c2ccc(-c3cc(Cl)ccc3Cl)o2)cc1`, the inhibition is reported as 15%.
`Cc1cc(=O)oc2cc3occ(-c4ccccc4)c3cc12` was tested, and the inhibition was 57% (active).
In the case of `Cc1ccc(C)n1-c1ccc(Cl)cc1C(=O)O`, the inhibition is reported as 16%.
`Cc1ccc(-c2nc3ccccc3c(=O)[nH]2)cc1` showed an inhibition of 7%.
`CCOC(=O)c1c(C)[nH]c(/C=C(/C#N)C(N)=NCc2ccccc2)c1O` gave an inhibition of 11%.
`COc1ccc(C(=O)Nc2cccc(/C=C/C(=O)c3ccccc3)c2)cc1OC` showed an inhibition of 3%.
`CCOc1ccccc1C(=O)Nc1cccc(OC)c1` showed an inhibition of 11%.
In the case of `COC(=O)c1c(NC(=O)c2c(F)c(F)c(F)c(F)c2F)sc2c1CCCCC2`, the inhibition is reported as 26%.
